According to PubChem BioAssay (Tox21):
Results filed as inconclusive are left out. A call without a number means that no potency is given here. Active and inactive are the calls of the source. Unless noted, the call rests on the fitted dose curve; in most records, active means well fitted curve in the direction sought with a large enough effect in the repeat runs; inconclusive means weak or mixed curves; inactive means no such curve, though single readings can be large; an effect the other way counts as inactive or inconclusive.

Legend:
[1] = A CellTox Green Cytotoxicity Assay to monitor cytotoxicity in HEK293 cells - 32 hour (AID 1224881); further: nearly all actives have a fitted effect of over 40% in size; further: potency means the concentration at half of the fitted maximal effect
How it was run: (§1)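 Seeding of HEK293 cells together with cytotoxicity dye preceded a 5 h incubation at 37 C/5% CO2. Test compounds in DMSO were then added and fluorescence monitored across 40 h.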

[2] = A CellTox Green Cytotoxicity Assay to monitor cytotoxicity in HepG2 cells - 0 hour (AID 1224882); further: nearly all actives have a fitted effect of over 35% in size
How it was run: (§2)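 Nonlytic assay: viable cells exclude the dye, so fluorescence scales with cell death. HepG2 at 600 cells/well, compounds added after 5 h, signal read across 40 h.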

[3] = A CellTox Green Cytotoxicity Assay to monitor cytotoxicity in HepG2 cells - 32 hour (AID 1224883); further: nearly all actives have a fitted effect of over 50% in size; further: potency means the concentration at half of the fitted maximal effect
How it was run: as §2

[4] = A CellTox Green Cytotoxicity Assay to monitor cytotoxicity in HEK293 cells - 8 hour (AID 1224884); further: nearly all actives have a fitted effect of over 35% in size; further: potency means the concentration at half of the fitted maximal effect
How it was run: as §1

[5] = qHTS RealTime-Glo MT Cell Viability Assay in HepG2 cells - 16 hour (AID 1224885); further: nearly all actives have a fitted effect of over 50% in size; further: potency means the concentration at half of the fitted maximal effect
How it was run: (§3)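 Compound treatment began 5 h after plating HepG2 cells (600/well) with NanoLuc luciferase and prosubstrate. Plates stayed at 37 C for 40 h; luminescence was captured at six time points, 0 h through 40 h.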

[6] = qHTS RealTime-Glo MT Cell Viability Assay in HEK293 cells - 24 hour (AID 1224886); further: nearly all actives have a fitted effect of over 50% in size; further: potency means the concentration at half of the fitted maximal effect
How it was run: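 Quantitative high-throughput screen of the Tox21 10K library in HEK293: cells and RealTime-Glo reagents plated together, compound added at 5 h, luminescence monitored through 40 h at 37 C.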

[7] = qHTS RealTime-Glo MT Cell Viability Assay in HEK293 cells - 8 hour (AID 1224887); further: nearly all actives have a fitted effect of over 50% in size; further: potency means the concentration at half of the fitted maximal effect
How it was run: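 Tox21 screen in HEK293 using RealTime-Glo MT chemistry, with cells and reagent co-dispensed. Luminescence proportional to viable cell number was captured at intervals during 40 h compound exposure at 37 C.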

[8] = A CellTox Green Cytotoxicity Assay to monitor cytotoxicity in HEK293 cells - 16 hour (AID 1224888); further: nearly all actives have a fitted effect of over 35% in size; further: potency means the concentration at half of the fitted maximal effect
How it was run: as §1

[9] = qHTS RealTime-Glo MT Cell Viability Assay in HepG2 cells - 0 hour (AID 1224889); further: nearly all actives have a fitted effect of over 50% in size
How it was run: as §3

[10] = A CellTox Green Cytotoxicity Assay to monitor cytotoxicity in HepG2 cells - 8 hour (AID 1224890); further: nearly all actives have a fitted effect of over 45% in size; further: potency means the concentration at half of the fitted maximal effect
How it was run: as §2

[11] = qHTS assay to identify small molecule antagonists of the estrogen receptor alpha (ER-alpha) signaling pathway using the BG1 cell line in the presence of 0.1 nM 17-beta-estradiol - cell viability counter screen (AID 1259241); further: nearly all actives have a fitted effect of over 40% in size; further: potency means the concentration at half of the fitted maximal effect
How it was run: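 In this screen, hormone-deprived VM7Luc4E2 cells were seeded at 4,000 per well, dosed with compound and 0.1 nM estradiol final, and incubated 22 hr at 37C and 5% CO2; fluorogenic live-cell protease signal reported viability.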

[12] = qHTS assay to identify small molecule antagonists of the androgen receptor (AR) signaling pathway using the MDA cell line in the presence of 0.5 nM R1881 - cell viability counter screen (AID 1259242); further: nearly all actives have a fitted effect of over 45% in size; further: potency means the concentration at half of the fitted maximal effect
How it was run: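 R1881 at 0.5 nM final stimulated MDA-kb2 cells during 16 hr compound treatment at 37C. Cytotoxicity read: CellTiter-Fluor fluorescence after 30 min.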

[13] = biological target: Estrogen receptor (Homo sapiens) (UniProt P03372); assay: qHTS assay to identify small molecule antagonists of the estrogen receptor alpha (ER-alpha) signaling pathway using the BG1 cell line in the presence of 0.1 nM 17-beta-estradiol (AID 1259244); further: nearly all actives have a fitted effect of over 50% in size; further: potency means the concentration at half of the fitted maximal effect
Chain of Estrogen receptor (Homo sapiens) (P03372 whole entry, looked up): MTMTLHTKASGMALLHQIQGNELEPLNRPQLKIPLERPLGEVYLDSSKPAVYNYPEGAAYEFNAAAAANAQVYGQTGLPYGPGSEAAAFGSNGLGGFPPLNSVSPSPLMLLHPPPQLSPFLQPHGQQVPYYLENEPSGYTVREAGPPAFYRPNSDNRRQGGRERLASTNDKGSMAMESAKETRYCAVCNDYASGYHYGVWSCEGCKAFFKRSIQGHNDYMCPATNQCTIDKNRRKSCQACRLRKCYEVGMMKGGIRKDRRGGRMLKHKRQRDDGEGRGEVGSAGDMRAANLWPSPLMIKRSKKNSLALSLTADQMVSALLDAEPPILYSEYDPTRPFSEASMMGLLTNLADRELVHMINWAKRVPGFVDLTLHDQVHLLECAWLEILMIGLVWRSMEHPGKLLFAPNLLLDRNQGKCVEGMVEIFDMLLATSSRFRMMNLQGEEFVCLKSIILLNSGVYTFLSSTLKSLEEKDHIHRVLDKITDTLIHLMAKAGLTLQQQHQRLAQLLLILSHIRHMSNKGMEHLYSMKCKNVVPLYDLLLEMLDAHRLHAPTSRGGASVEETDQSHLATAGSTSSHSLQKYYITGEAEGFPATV
How it was run: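 VM7Luc4E2; 4xERE-luciferase; 0.1 nM E2 final; 22 h co-incubation, 37C; ONE-Glo luminescence after 30 min at room temperature.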

[14] = qHTS assay to identify small molecule phospholipidosis (PLD) inducers (AID 1259344; active means well fitted curve in the direction sought with a large enough effect; an effect the other way counts as inactive or inconclusive)
How it was run: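 HepG2 cells on collagen I, attached 4 h at 37 C, were co-treated with compound and LipidTOX Red dye for 24 h at 37 C, then fixed with paraformaldehyde plus Hoechst 33342 and imaged by high-content microscopy for phospholipid accumulation.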

[15] = qHTS assay to identify small molecule HDAC inhibitors (AID 1259364);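 further: wild-type HCT-116 cells with endogenous class I/II HDAC activity; top concentration of the series differs between compounds; nearly all actives have a fitted effect of over 45% in size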
How it was run: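 Relative class I and II HDAC activity is taken from the luminogenic signal in HCT-116 cells, with compound exposure 2 hr and reagent development 30 min at room temperature.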

[16] = qHTS assay to identify small molecule HDAC inhibitors - cell viability counter screen (AID 1259365); further: nearly all actives have a fitted effect of over 50% in size; further: potency means the concentration at half of the fitted maximal effect
How it was run: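 Measured quantity is CellTiter-Glo luminescence from wild-type HCT-116 cells after compound incubation of 2hr at 37C, 5% CO2; reagent developed 30min at room temperature.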

[17] = qHTS assay to identify small molecule agonists of the sonic hedgehog signaling (Shh) pathway - cell viability counter screen (AID 1259366); further: nearly all actives have a fitted effect of over 50% in size; further: potency means the concentration at half of the fitted maximal effect
How it was run: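 In quantitative high-throughput format, 3T3 Gli1-Luc cells were exposed to compounds for 24hr and multiplexed for viability using CellTiter-Fluor, incubated 1hr at 37C before the fluorescence read.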

[18] = qHTS assay to identify small molecule antagonists of the sonic hedgehog signaling (Shh) pathway - cell viability counter screen (AID 1259367); further: nearly all actives have a fitted effect of over 55% in size; further: potency means the concentration at half of the fitted maximal effect
How it was run: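 NIH/3T3-derived Gli1-Luc reporter cells (2,000 per well) rested 4 hr at 37 C, then received DMSO compounds plus conditioned medium. After 23 hr of treatment, CellTiter-Fluor was added for 1 hr at 37C and fluorescence read.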

[19] = qHTS assay to identify small molecule agonists of the sonic hedgehog signaling (Shh) pathway (AID 1259368; calls by dose curve;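 further: NIH/3T3-derived 3T3Gli1-Luc cells carrying a stable Gli1-driven firefly luciferase reporter; series mostly up to about 92 µM; nearly all actives have a fitted effect of over 15% in size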)
How it was run: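 Mouse fibroblast (NIH/3T3) reporter cells with stably integrated Gli1-Luc were treated 24 hr with compound; firefly luciferase luminescence served as the read-out.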

[20] = biological target: Androgen receptor (Homo sapiens) (UniProt P10275); assay: qHTS assay to identify small molecule antagonists of the androgen receptor (AR) signaling pathway using the MDA cell line in the presence of 0.5 nM R1881 (AID 1259243); further: nearly all actives have a fitted effect of over 50% in size
Chain of Androgen receptor (Homo sapiens) (P10275 whole entry, looked up): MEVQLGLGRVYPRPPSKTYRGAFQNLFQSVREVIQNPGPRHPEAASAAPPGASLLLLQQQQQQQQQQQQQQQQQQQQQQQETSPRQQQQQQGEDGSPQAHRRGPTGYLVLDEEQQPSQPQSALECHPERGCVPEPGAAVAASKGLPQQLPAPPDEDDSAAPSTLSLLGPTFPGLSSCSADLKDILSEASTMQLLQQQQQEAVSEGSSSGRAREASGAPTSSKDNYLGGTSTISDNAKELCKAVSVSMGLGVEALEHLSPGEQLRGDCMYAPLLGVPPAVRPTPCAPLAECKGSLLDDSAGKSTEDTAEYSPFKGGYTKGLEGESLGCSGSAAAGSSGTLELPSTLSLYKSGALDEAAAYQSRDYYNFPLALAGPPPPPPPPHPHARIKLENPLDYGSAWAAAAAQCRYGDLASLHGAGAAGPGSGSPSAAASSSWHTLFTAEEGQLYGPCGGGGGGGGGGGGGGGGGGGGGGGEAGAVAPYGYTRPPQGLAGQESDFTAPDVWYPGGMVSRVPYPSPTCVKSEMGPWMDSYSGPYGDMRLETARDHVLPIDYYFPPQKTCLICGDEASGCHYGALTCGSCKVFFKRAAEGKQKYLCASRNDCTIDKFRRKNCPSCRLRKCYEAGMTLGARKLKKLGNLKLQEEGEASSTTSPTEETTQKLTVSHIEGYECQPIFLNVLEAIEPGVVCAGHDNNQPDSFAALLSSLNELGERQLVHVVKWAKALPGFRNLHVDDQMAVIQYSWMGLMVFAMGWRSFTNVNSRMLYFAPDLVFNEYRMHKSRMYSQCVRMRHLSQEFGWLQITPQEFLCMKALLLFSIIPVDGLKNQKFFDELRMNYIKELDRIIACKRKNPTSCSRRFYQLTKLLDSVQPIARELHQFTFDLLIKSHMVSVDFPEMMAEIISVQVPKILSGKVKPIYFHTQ
How it was run: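 We exposed MDA-kb2 cells to compounds under 0.5 nM R1881 stimulation for 16 hr at 37C and quantified MMTV-driven luciferase by luminescence.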

SMILES | Potency [1] | Potency [2] | Potency [3] | Potency [4] | Potency [5] | Potency [6] | Potency [7] | Potency [8] | Potency [9] | Potency [10] | Potency [11] | Potency [12] | Potency [13] | outcome [14] | Potency [15] | Potency [16] | Potency [17] | Potency [18] | Potency [19] | Potency [20]
CC(Cc1ccc(O)cc1)NCC(O)c1cc(O)cc(O)c1 (centres undefined) | inactive | inactive | inactive | inactive | inactive | inactive | inactive | inactive | inactive | inactive | inactive | inactive | inactive | inactive | inactive | inactive | 8.41 µM (active) | 10.6 µM (active) | inactive | –
O=C(Cl)c1ccccc1F | inactive | inactive | inactive | inactive | inactive | inactive | inactive | inactive | inactive | inactive | inactive | inactive | inactive | – | inactive | inactive | – | inactive | inactive | –
O=NN(CCO)CCO | inactive | inactive | inactive | inactive | inactive | inactive | inactive | inactive | inactive | inactive | inactive | inactive | inactive | – | inactive | inactive | inactive | inactive | inactive | inactive
BrCC(Br)(Br)Br | inactive | inactive | inactive | inactive | inactive | 45.3 µM (active) | 16.1 µM (active) | inactive | inactive | inactive | inactive | inactive | inactive | – | inactive | inactive | inactive | inactive | inactive | –
CC(Cl)CCl (centres undefined) | inactive | inactive | inactive | inactive | inactive | inactive | inactive | inactive | inactive | inactive | inactive | inactive | inactive | – | inactive | inactive | inactive | inactive | inactive | –
C=CCBr | inactive | inactive | inactive | inactive | inactive | inactive | inactive | inactive | inactive | inactive | inactive | inactive | inactive | – | inactive | inactive | inactive | inactive | – | –
CCOC(=O)CCN(SN(C)C(=O)Oc1cccc2c1OC(C)(C)C2)C(C)C | inactive | inactive | inactive | inactive | inactive | inactive | inactive | inactive | inactive | inactive | inactive | inactive | inactive | – | inactive | inactive | – | inactive | inactive | –
C=C(C)C(=O)[O][Sn]([CH2]CCC)([CH2]CCC)[CH2]CCC | 490 nM (active) | inactive | 616 nM (active) | 11 µM (active) | 436 nM (active) | 0.309 µM (active) | 0.776 µM (active) | 8.71 µM (active) | inactive | 871 nM (active) | 770 nM (active) | 545 nM (active) | 486 nM (active) | – | inactive | 12.2 µM (active) | – | 0.486 µM (active) | inactive | –
OCC(Br)CBr (centres undefined) | inactive | inactive | inactive | inactive | inactive | inactive | inactive | inactive | inactive | inactive | inactive | inactive | inactive | – | inactive | inactive | inactive | inactive | inactive | –
CN1C2CCC(C)(C)C1CC(OC(=O)C(O)(c1cccs1)c1cccs1)C2 (centres undefined) | inactive | inactive | inactive | inactive | inactive | inactive | inactive | inactive | inactive | inactive | inactive | inactive | inactive | – | inactive | inactive | – | inactive | inactive | –
Cc1nn(-c2cc(NS(C)(=O)=O)c(Cl)cc2Cl)c(=O)n1C(F)F | inactive | inactive | inactive | inactive | inactive | inactive | inactive | inactive | inactive | inactive | inactive | inactive | – | – | inactive | inactive | inactive | inactive | inactive | inactive
ClC1(Cl)C2(Cl)C3(Cl)C4(Cl)C(Cl)(Cl)C5(Cl)C3(Cl)C1(Cl)C5(Cl)C24Cl (centres undefined) | inactive | inactive | inactive | inactive | inactive | inactive | inactive | inactive | inactive | inactive | inactive | inactive | inactive | – | inactive | inactive | inactive | inactive | inactive | inactive
